Values joined by “and” are separate entries in the source; they are usually repeats but may differ in a detail not shown here. Equal entries are not always repeated.

The nature of this assay: High-throughput drug toxicity screening in the BPDCN cell line Gen2.2 (AID 1224824). The settings on record: Gen2.2 BPDCN cells; at 45.8 µM (top of the series) unless noted. An excerpt:
Blastic plasmacytoid dendritic cell neoplasm (BPDCN) is a rare, aggressive and largely incurable hematologic malignancy originating from plasmacytoid dendritic cells (pDCs). Although an initial response to chemotherapy is common, BPDCN prognosis is extremely poor and most patients relapse with drug-resistant disease leading to a median overall survival of ~1 year after diagnosis. To explore novel potential therapeutic strategies in BPDCN, we performed a high-throughput drug toxicity screening in BPDCN cell liens, using of a library of 1,912 small molecules, enriched for compounds that are either approved or in early stages of development for cancer therapy.
A total of 500 exponentially growing Gen2.2 cells were seeded per well in 5 uL of media (RPMI + Glutamine, without phenol red plus10% FBS and 1X Pen/Strep) into 1536-well solid white high base tissue culture treated Greiner One Bio Plates (789173-F), using a multidrop combi dispenser and a small sterile cassette. Compounds and controls totaling 23nL per well (negative control DMSO and positive control 9.2 uM Bortezomib-final) were immediately added to the plates using a 1536 head pin tool from Kalypsys. The plates were then covered with stainless steel gasket lids from Kalypsys and incubated for 48 hours at 37C under 95% relative humidity with 5% CO2. After 48 hours, the plates were removed and allowed to reach room temperature before 3 uL of Cell Titer Glo reagent (Promega) were added using an Aurora Flying Reagent Dispenser Bioraptor. The plates were then spun at 1000 rpms to remove bubbles and incubated for 15 minutes at room temperature before reading on a ViewLux using a luminescent filter with a 10 second exposure. The relative luciferase units were used to calculated percent activity using DMSO as 100% and Bortezomib as 0%.
On to `O=C1CCCC2=C1C(c1[nH]ncc1Cl)N=C(Nc1nc3ccccc3o1)N2` (stereo not given), for which the cell viability, % of control (lower = more cytotoxic) was 73.8%.
For `COc1ccc([C@@H]2CC(=O)c3c(O)cc(O[C@@H]4O[C@H](CO[C@@H]5O[C@@H](C)[C@H](O)[C@@H](O)[C@@H]5O)[C@@H](O)[C@H](O)[C@@H]4O)cc3O2)cc1O`, the cell viability, % of control (lower = more cytotoxic) is 52.6% and 176%.
For the compound `CCOc1ccc(Cc2cc([C@@H]3O[C@H](CO)[C@@H](O)[C@H](O)[C@@H]3O)ccc2Cl)cc1`, the cell viability, % of control (lower = more cytotoxic) was 55.1%.
For the compound `O=C(O)COCCN1CCN(C(c2ccccc2)c2ccc(Cl)cc2)CC1` (stereo not given), the cell viability, % of control (lower = more cytotoxic) was determined as 178%.
As for `Oc1ccc(C2CNCCc3c2cc(O)c(O)c3Cl)cc1` (stereo not given), the cell viability, % of control (lower = more cytotoxic) was 156%.
In the case of `CN(C)c1ccc(Nc2nc(N)n(C(=O)c3c(F)cccc3F)n2)cc1`, the cell viability, % of control (lower = more cytotoxic) was determined as 73.4%.
`Cn1cnc2c(F)c(Nc3ccc(Br)cc3Cl)c(C(=O)NOCCO)cc21`: the cell viability, % of control (lower = more cytotoxic) was determined as 4.9%.
Turning to `C[C@@H]1CN(Cc2ccc(F)cc2)[C@@H](C)CN1C(=O)c1cc2c(C(=O)C(=O)N(C)C)cn(C)c2cc1Cl`, the cell viability, % of control (lower = more cytotoxic) was 160%.
With `Nc1nc2[nH]cc(CCc3ccc(C(=O)N[C@@H](CCC(=O)O)C(=O)O)cc3)c2c(=O)[nH]1` the figure was 115%.
With `COc1ccc2nc(S(=O)Cc3ncc(C)c(OC)c3C)[nH]c2c1` (stereo not given) the figure was 138%.
The value for `O=c1n(CCCN2CCN(c3cccc(Cl)c3)CC2)nc2ccccn12` was 165%.
In the case of `C1COC(NC(C2CC2)C2CC2)=N1`, the cell viability, % of control (lower = more cytotoxic) stood at 33.1%.
As for `N#CC[C@H](C1CCCC1)n1cc(-c2ncnc3[nH]ccc23)cn1`, the cell viability, % of control (lower = more cytotoxic) is 230%.
Consider `CN(C(=O)c1ccc(F)cc1C(F)(F)F)C1CCN(c2nnc(-c3ccnn3C)c3ccccc23)CC1`, for which the cell viability, % of control (lower = more cytotoxic) was 13.6%.
As for `Cn1cnc([N+](=O)[O-])c1Sc1ncnc2nc[nH]c12`, the cell viability, % of control (lower = more cytotoxic) worked out at 16.2%.
In the case of `CCOC(=O)N[C@@H]1CC[C@@H]2[C@@H](C1)C[C@H]1C(=O)O[C@H](C)[C@H]1[C@@H]2C=Cc1ccc(-c2cccc(F)c2)cn1`, the cell viability, % of control (lower = more cytotoxic) stood at 14.3%.
For `CCc1cc(Nc2nccc(-c3c(-c4ccc(OC)c(C(=O)Nc5c(F)cccc5F)c4)nc4ccccn34)n2)c(OC)cc1N1CCC(N2CCN(S(C)(=O)=O)CC2)CC1`, the cell viability, % of control (lower = more cytotoxic) worked out at 179%.
As for `O=C1CCC(N2C(=O)c3ccccc3C2=O)C(=O)N1` (stereo not given), the cell viability, % of control (lower = more cytotoxic) is 167%.
Regarding `N[C@@H]1CONC1=O`, the cell viability, % of control (lower = more cytotoxic) was determined as 150%.
As to `OCCn1cc(-c2cnc3nnn(Cc4ccc5ncccc5c4)c3n2)cn1`, the cell viability, % of control (lower = more cytotoxic) was 140%.
As to `C#Cc1cccc(Nc2ncnc3cc(OCCOC)c(OCCOC)cc23)c1`, the cell viability, % of control (lower = more cytotoxic) worked out at 24.7%.
As to `CCCn1c(=O)c2[nH]c(C34CC5CC3C[C@@H](C5)C4)nc2n(CCC)c1=O`, the cell viability, % of control (lower = more cytotoxic) was 214%.
Consider `CC(C=CC1=C(C)CCCC1(C)C)=CC=CC(C)=CC(=O)O`, for which the cell viability, % of control (lower = more cytotoxic) is 49.1% and 83.4%.
With `Cc1[nH]c(=O)c(C#N)cc1-c1ccc2nccn2c1`, the cell viability, % of control (lower = more cytotoxic) is 220%.
Consider `CC(C[N+](C)(C)C)OC(N)=O` (stereo not given), for which the cell viability, % of control (lower = more cytotoxic) was 120%.
The value for `Fc1ccc(Cl)cc1-c1nc(Nc2ccncc2)c2nccnc2n1` was 443%; that for `COc1ccc(-c2c(-c3ccc(O)cc3O)n[nH]c2C)cc1` was 96.4% [at 92.2 µM]; that for `O=C(O)CCc1ccc(NCc2cccc(Oc3ccccc3)c2)cc1` was 132%.
The value for `Cc1cc2c(F)c(Oc3ncnn4cc(OC[C@@H](C)O)c(C)c34)ccc2[nH]1` was 249%.
With `O=c1[nH]c(-c2ccc(C(F)(F)F)cc2)nc2c1CSCC2` the figure was 117%; with `COc1ccc2c3n(c(=NC(=O)c4cccnc4)nc2c1OC)CCN3`, 9.57%; with `COc1nc(-c2ccc3c(c2)OCO3)n(-c2ccc(NC(=O)CSc3ccccc3)cc2)n1`, 127%.
In the case of `CCOc1ccn(-c2ccc(F)cc2)c(=O)c1C(=O)Nc1ccc(Oc2ccnc(N)c2Cl)c(F)c1`, the cell viability, % of control (lower = more cytotoxic) stood at 145%.
For the compound `Cn1cc(-c2ccc3nnc(C(F)(F)c4ccc5ncccc5c4)n3n2)cn1`, the cell viability, % of control (lower = more cytotoxic) turned out to be 55.7%.
In the case of `Nc1ccc(S(=O)(=O)Nc2ccnn2-c2ccccc2)cc1`, the cell viability, % of control (lower = more cytotoxic) is 153%.
`COc1ccc(-c2ccc3c(N4CCOC[C@H]4C)nc(N4CCOC[C@H]4C)nc3n2)cc1CO`: the cell viability, % of control (lower = more cytotoxic) was determined as 11.3%.
In the case of `Cc1cn[nH]c1`, the cell viability, % of control (lower = more cytotoxic) was 120%.
`CC(C)(C)NCC(O)c1ccc(O)c(CO)c1` (stereo not given): the cell viability, % of control (lower = more cytotoxic) is 76%.
For the compound `CC[C@H](Nc1ncnc2nc[nH]c12)c1nc2cccc(F)c2c(=O)n1-c1ccccc1`, the cell viability, % of control (lower = more cytotoxic) came out at 4.94%.
Consider `NCCc1ccc(O)c(O)c1`, for which the cell viability, % of control (lower = more cytotoxic) amounted to 14.2%.

Source of the values: PubChem BioAssay (NCATS).
